# Source: PubChem BioAssay (Tox21)
# “And” between values parts separate entries of the source, which are not always exact repeats. Identical values can stand only once. Inconclusive results are not listed. A call without a number means that no potency is given here. The source made the active and inactive calls. Calls follow the shape of the dose curve; as a rule, active = well fitted curve in the direction sought with a large enough effect in the repeat runs; inconclusive = weak or mixed curves; inactive = no such curve, though single readings can be large; an effect the other way counts as inactive or inconclusive.
# Assay: A CellTox Green Cytotoxicity Assay to monitor cytotoxicity in HEK293 cells - 40 hour (AID 1224871); also: nearly all actives have a fitted effect of over 45% in size
# Details: CellTox Green fluorescence; series mostly up to 76.8 µM
# In short: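 Each value comes from one timepoint of a single continuous run in which HEK293 cells with CellTox Green were exposed to compound for up to 40 h at 37 C, dye fluorescence rising with cell death.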
row,SMILES,Potency
1,Cc1ccc(C(C)C)cc2c(C)ccc1-2,inactive
2,CCCCCCC1CCCC(=O)O1 (stereo not given),inactive
3,CC(CO)Oc1ccccc1 (stereo not given),inactive
4,CCC(CC)C(C)CCOC(C)=O (stereo not given),inactive
5,Cc1cccc(C)c1NC(=O)c1ccc(N)cc1,inactive
6,Cc1c(C)c2c(c(C)c1OC(=O)c1cccnc1)CC[C@@](C)(CCC[C@H](C)CCC[C@H](C)CCCC(C)C)O2,inactive
7,O=c1c(O)c(-c2ccc(O)cc2O)oc2cc(O)cc(O)c12,inactive
8,CC(C)(C)NSc1nc2ccccc2s1,inactive
9,Nc1ccc(C(=O)O)c(O)c1,inactive
10,CN1CCN2c3ccccc3Cc3ccccc3C2C1 (stereo not given),inactive
11,Oc1ccccc1O,inactive
12,CCC(=O)OC(=O)CC,inactive
13,CC(=O)Oc1cc2c(s1)CCN(C(C(=O)C1CC1)c1ccccc1F)C2 (stereo not given),inactive
14,O=C(/C=C/c1ccccc1)OC/C=C/c1ccccc1,inactive
15,OC/C=C/CO,inactive
16,CC(=O)CC(=O)Nc1ccc(S(=O)(=O)O)cc1,inactive
17,O[C@@H]([C@H](O)[C@H](O)CBr)[C@H](O)CBr,inactive

# Assay: qHTS RealTime-Glo MT Cell Viability Assay in HEK293 cells - 16 hour (AID 1224872); also: nearly all actives have a fitted effect of over 50% in size; also: potency is read from the fitted curve at half-maximal effect; as to activity change, negative = cytotoxicity: top concentration of the series differs between compounds
# Details: RealTime-Glo luminescence; series mostly up to 76.8 µM
# In short: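 Luminescence generated by NanoLuc from substrate produced by living HEK293 cells served as the viability signal. Each value reflects the reading at its stated time point during continuous 40 h compound exposure at 37 C.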
SMILES,Potency,"activity change, negative = cytotoxicity"
CN(C)Cc1ccccc1O,inactive,
CC(CCc1ccccc1)NCC(O)c1ccc(O)c(C(N)=O)c1 (stereo not given),inactive,
C#C[C@]1(O)CC[C@H]2[C@@H]3[C@H](C)CC4=C(CCC(=O)C4)[C@H]3CC[C@@]21C,inactive,
COC(C)=O,inactive,
CC1(C)CCC[C@]2(C)[C@H]3CC(=O)O[C@]3(C)CC[C@@H]12,inactive,
CC(C)(C)C1CCC(=O)CC1,inactive,
CC(C)CCOC(=O)/C=C/c1ccccc1,inactive,
Cc1ccc(C(=O)O)cc1,inactive,
Nc1ccc(Oc2ccc(Cl)cc2)cc1,21.4 µM (active),
CC[C@H](C)COC(=O)/C=C/c1ccc(N=Cc2ccc(OC)cc2)cc1,21.8 µM (active),
CCCC(=O)OC(C)(C)Cc1ccccc1,inactive,
C=CCCC(=O)/C=C/C1C(C)=CCCC1(C)C (stereo not given),inactive,
CCCC(=O)OCCc1ccccc1,inactive,
CCCCOC(=O)CC,inactive,
O=C(O)c1cc(O)c2ccccc2c1O,38.9 µM (active),
CC(C)(C)CC(C)(C)c1ccc(Nc2ccc(C(C)(C)CC(C)(C)C)cc2)cc1,,-0.589% [at 6.97 µM] (inactive)
CC(C(=O)O)c1ccc2c(c1)[nH]c1ccc(Cl)cc12 (stereo not given),inactive,
COc1cc2nc(N3CCN(C(=O)c4ccco4)CC3)nc(N)c2cc1OC,,-20% [at 15.8 µM] (inactive)
OCC(F)(F)F,inactive,
C=Cc1cccc(C)c1,inactive,

SMILES,Potency,"activity change, negative = cytotoxicity"
O=C(O)c1ccc2cc(C(=O)O)ccc2c1,inactive,
C[C@@H](O)[C@H](N)C(=O)O,,-1.06% [at 15.8 µM] (inactive)
Cc1ccc(C(C)C)cc2c(C)ccc1-2,inactive,
CCCCCCC1CCCC(=O)O1 (stereo not given),inactive,
CC(CO)Oc1ccccc1 (stereo not given),inactive,
CCC(CC)C(C)CCOC(C)=O (stereo not given),inactive,
Cc1cccc(C)c1NC(=O)c1ccc(N)cc1,inactive,
Cc1c(C)c2c(c(C)c1OC(=O)c1cccnc1)CC[C@@](C)(CCC[C@H](C)CCC[C@H](C)CCCC(C)C)O2,inactive,
O=c1c(O)c(-c2ccc(O)cc2O)oc2cc(O)cc(O)c12,inactive,
CC(C)(C)NSc1nc2ccccc2s1,inactive,
Nc1ccc(C(=O)O)c(O)c1,inactive,
CN1CCN2c3ccccc3Cc3ccccc3C2C1 (stereo not given),inactive,
Oc1ccccc1O,55.6 µM (active) and 49 µM (active),
CCC(=O)OC(=O)CC,inactive,
CC(=O)Oc1cc2c(s1)CCN(C(C(=O)C1CC1)c1ccccc1F)C2 (stereo not given),inactive,
O=C(/C=C/c1ccccc1)OC/C=C/c1ccccc1,inactive,
OC/C=C/CO,inactive,
CC(=O)CC(=O)Nc1ccc(S(=O)(=O)O)cc1,inactive,
O[C@@H]([C@H](O)[C@H](O)CBr)[C@H](O)CBr,inactive,

# Assay: qHTS RealTime-Glo MT Cell Viability Assay in HepG2 cells - 8 hour (AID 1224873); also: nearly all actives have a fitted effect of over 55% in size; also: potency is read from the fitted curve at half-maximal effect
# Details: RealTime-Glo luminescence; series mostly up to 76.8 µM
# In short: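 HepG2 cells mixed with RealTime-Glo MT reagents (NanoLuc plus cell-permeant prosubstrate) were seeded at 600 cells/well, incubated 5 h at 37 C/5% CO2, then pinned with compounds in DMSO; nonlytic luminescence tracked viability during 40 h treatment.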
SMILES,Potency,"viability change, negative = cytotoxic"
CN(C)Cc1ccccc1O,inactive,
CC(CCc1ccccc1)NCC(O)c1ccc(O)c(C(N)=O)c1 (stereo not given),inactive,
C#C[C@]1(O)CC[C@H]2[C@@H]3[C@H](C)CC4=C(CCC(=O)C4)[C@H]3CC[C@@]21C,inactive,
COC(C)=O,inactive,
CC1(C)CCC[C@]2(C)[C@H]3CC(=O)O[C@]3(C)CC[C@@H]12,inactive,
CC(C)(C)C1CCC(=O)CC1,inactive,
CC(C)CCOC(=O)/C=C/c1ccccc1,inactive,
Cc1ccc(C(=O)O)cc1,inactive,
Nc1ccc(Oc2ccc(Cl)cc2)cc1,inactive,
CC[C@H](C)COC(=O)/C=C/c1ccc(N=Cc2ccc(OC)cc2)cc1,inactive,
CCCC(=O)OC(C)(C)Cc1ccccc1,inactive,
C=CCCC(=O)/C=C/C1C(C)=CCCC1(C)C (stereo not given),inactive,
CCCC(=O)OCCc1ccccc1,inactive,
CCCCOC(=O)CC,inactive,
O=C(O)c1cc(O)c2ccccc2c1O,17.4 µM (active),
CC(C)(C)CC(C)(C)c1ccc(Nc2ccc(C(C)(C)CC(C)(C)C)cc2)cc1,,4.91% [at 6.97 µM] (inactive)
CC(C(=O)O)c1ccc2c(c1)[nH]c1ccc(Cl)cc12 (stereo not given),inactive,
COc1cc2nc(N3CCN(C(=O)c4ccco4)CC3)nc(N)c2cc1OC,,-0.626% [at 15.8 µM] (inactive)
OCC(F)(F)F,inactive,
C=Cc1cccc(C)c1,inactive,

SMILES,Potency,"viability change, negative = cytotoxic"
O=C(O)c1ccc2cc(C(=O)O)ccc2c1,inactive,
C[C@@H](O)[C@H](N)C(=O)O,,1.46% [at 15.8 µM] (inactive)
Cc1ccc(C(C)C)cc2c(C)ccc1-2,inactive,
CCCCCCC1CCCC(=O)O1 (stereo not given),inactive,
CC(CO)Oc1ccccc1 (stereo not given),inactive,
CCC(CC)C(C)CCOC(C)=O (stereo not given),inactive,
Cc1cccc(C)c1NC(=O)c1ccc(N)cc1,inactive,
Cc1c(C)c2c(c(C)c1OC(=O)c1cccnc1)CC[C@@](C)(CCC[C@H](C)CCC[C@H](C)CCCC(C)C)O2,inactive,
O=c1c(O)c(-c2ccc(O)cc2O)oc2cc(O)cc(O)c12,inactive,
CC(C)(C)NSc1nc2ccccc2s1,inactive,
Nc1ccc(C(=O)O)c(O)c1,inactive,
CN1CCN2c3ccccc3Cc3ccccc3C2C1 (stereo not given),inactive,
Oc1ccccc1O,inactive,
CCC(=O)OC(=O)CC,inactive,
CC(=O)Oc1cc2c(s1)CCN(C(C(=O)C1CC1)c1ccccc1F)C2 (stereo not given),inactive,
O=C(/C=C/c1ccccc1)OC/C=C/c1ccccc1,inactive,
OC/C=C/CO,inactive,
CC(=O)CC(=O)Nc1ccc(S(=O)(=O)O)cc1,inactive,
O[C@@H]([C@H](O)[C@H](O)CBr)[C@H](O)CBr,inactive,
